Five compounds from PubChem BioAssay can be followed below.

Structures are written as SMILES. The source made the active and inactive calls.

A short description of assay [1]: small molecules captured by biotinylated probe aFSTL3 – biochemical, small-molecule microarray, fluorescence 635/667, stem cell growth factor project, primary screen (AID 1064).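 Further: measures binding of the biotinylated anti-FSTL3 antibody to printed compounds.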 The conditions noted are these: higher = more signal.
Assay [2] in a line: binders from COS7 lysate, DM2A8 probe, primary screen, torsin A project, cell lysate, small-molecule microarray, fluorescence 635/667 (AID 1065). As to conditions: higher = more signal, COS7 lysate expressing mutant human TOR1A.
Assay [3] in a line: small molecules captured by biotinylated probe aFGF2 – biochemical, small-molecule microarray, fluorescence 635/667, stem cell growth factor project, primary screen (AID 1067).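 Further: measures binding of biotinylated aFGF2 protein to printed compounds on slides; z-score merges feature fluorescence and signal-to-noise across triplicate slides.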 As to conditions: higher = more signal.
Assay [4] is described as follows: small molecules captured by biotinylated probe aFGF10 – biochemical, small-molecule microarray, fluorescence 635/667, stem cell growth factor project, primary screen (AID 1071).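 Further: score merges 667 nm spot intensity and signal to noise from triplicate slides.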 As to conditions: higher = more signal.
The target in assay [5] is Neurogenic locus notch homolog protein 2 (Homo sapiens) (UniProt Q04721). As to the kind of experiment: small molecules binding Notch2 protein – biochemical, small-molecule microarray, 635 nm fluorescence, stem cell growth factors, primary screen (AID 1073). The conditions noted are these: higher = more signal.
Assay [6] deals with Pro-neuregulin-1, membrane-bound isoform (Homo sapiens) (UniProt Q02297). In words: small molecules binding neuregulin-1 protein – biochemical, small-molecule microarray, fluorescence 635/667, psychiatric disease protein project, primary screen (AID 1075).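 Further: score combines 667 nm spot fluorescence with signal to noise.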 As to conditions: NRG1 binding, 635 nm fluorescence, higher = more signal.
Pro-neuregulin-1, membrane-bound isoform (Homo sapiens), sequence (Q02297 whole entry, looked up, the tested form may be a part, canonical isoform): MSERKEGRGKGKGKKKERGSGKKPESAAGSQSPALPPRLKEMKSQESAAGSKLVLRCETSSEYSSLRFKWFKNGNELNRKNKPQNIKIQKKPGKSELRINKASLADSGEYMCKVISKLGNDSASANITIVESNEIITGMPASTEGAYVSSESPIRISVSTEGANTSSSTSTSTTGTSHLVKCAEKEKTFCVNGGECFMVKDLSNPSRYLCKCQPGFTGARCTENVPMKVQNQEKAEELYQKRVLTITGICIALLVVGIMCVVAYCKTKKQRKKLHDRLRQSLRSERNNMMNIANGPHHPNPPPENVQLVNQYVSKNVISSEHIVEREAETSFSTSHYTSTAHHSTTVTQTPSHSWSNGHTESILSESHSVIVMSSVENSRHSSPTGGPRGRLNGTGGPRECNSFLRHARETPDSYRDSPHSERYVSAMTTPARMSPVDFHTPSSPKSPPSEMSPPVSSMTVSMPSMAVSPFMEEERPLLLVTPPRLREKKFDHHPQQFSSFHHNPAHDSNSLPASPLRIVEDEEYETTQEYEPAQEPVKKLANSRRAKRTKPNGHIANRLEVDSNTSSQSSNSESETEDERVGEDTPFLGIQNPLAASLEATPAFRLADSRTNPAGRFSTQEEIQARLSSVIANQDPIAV
Assay [7] relates to Neuregulin-1 EGF-like domain. In words: small molecules binding NRG1 EGF domain – biochemical, small-molecule microarray, 635 nm fluorescence, primary screen (AID 1081).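 Further: binding of the protein to compounds printed on small-molecule microarray slides.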 The conditions noted are these: higher = more signal.
Assay [8] in a line: FRG1 expression reporter modulators in myotubes – cell-based, C2C12 myotubes, firefly/Renilla luciferase, luminescence, FRG1 inhibition for FSHD, primary screen (AID 1084). As to conditions: FRG1 promoter luciferase, higher = more signal, called active from +8 up or from −8 down.
Assay [9] can be described thus: small molecules captured by biotinylated probe aFST – biochemical, small-molecule microarray, fluorescence 635/667, stem cell growth factor project, primary screen (AID 1086).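 Further: score merges 667 nm fluorescence with signal-to-noise of each printed compound spot.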 The conditions noted are these: higher = more signal.
Assay [10] in a line: binders of probe aHhip on microarray, primary screen, stem cell growth factor project, biochemical, small-molecule microarray, fluorescence 635/667 (AID 1087).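 Further: score merges spot fluorescence at 667nm with spot signal to noise ratio.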 As to conditions: higher = more signal.
Assay [11] concerns PRMT1 (protein arginine N-methyltransferase 1). In words: small molecules binding arginine methyltransferase PRMT1 – biochemical, small-molecule microarray, 635 nm fluorescence, primary screen (AID 1088).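 Further: binding of Prmt1 protein to compounds spotted on small-molecule microarray slides.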 The conditions noted are these: higher = more signal.
A short description of assay [12]: growth effects on S. cerevisiae YJM789 – YJM789 clinical isolate, OD600, 24 h, basal, primary screen (AID 1089).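 Further: growth of clinical yeast isolate S. cerevisiae YJM 789 seeded 1000 cells per well; test concentration not given here.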 As to conditions: higher = more signal, called active from +8 up or from −8 down.
A short description of assay [13]: S. pombe growth modifiers, basal conditions – strain 972, OD600, 24 h, no modulator, primary screen (AID 1090).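 Further: basal condition with compound alone and no growth modifier present; test concentration not given here.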 The conditions noted are these: S. pombe 972 growth, higher = more signal, called active from +8 up or from −8 down.
A short description of assay [14]: budding yeast growth modifiers under rapamycin – strain BY4716, OD600, 96 h, primary screen (AID 1091). Further: test concentration not given here. As to conditions: S. cerevisiae BY4716 + rapamycin, higher = more signal, called active from +8 up or from −8 down.
For assay [15], the target named is Torsin-1A-interacting protein 2 (Homo sapiens) (UniProt Q8NFQ8). In words: small molecules binding lysate-expressed LULL1 – cell lysate, human LULL1 lysate, 635/667 nm fluorescence, primary screen (AID 1092).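 Further: probe is lysate of COS7 cells overexpressing human LULL1; score merges per-feature 667 nm fluorescence with signal-to-noise.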 The conditions noted are these: small-molecule microarray, hLULL1 lysate binding, 635 nm fluorescence; higher = more signal.
Torsin-1A-interacting protein 2 (Homo sapiens), sequence (Q8NFQ8 whole entry, looked up): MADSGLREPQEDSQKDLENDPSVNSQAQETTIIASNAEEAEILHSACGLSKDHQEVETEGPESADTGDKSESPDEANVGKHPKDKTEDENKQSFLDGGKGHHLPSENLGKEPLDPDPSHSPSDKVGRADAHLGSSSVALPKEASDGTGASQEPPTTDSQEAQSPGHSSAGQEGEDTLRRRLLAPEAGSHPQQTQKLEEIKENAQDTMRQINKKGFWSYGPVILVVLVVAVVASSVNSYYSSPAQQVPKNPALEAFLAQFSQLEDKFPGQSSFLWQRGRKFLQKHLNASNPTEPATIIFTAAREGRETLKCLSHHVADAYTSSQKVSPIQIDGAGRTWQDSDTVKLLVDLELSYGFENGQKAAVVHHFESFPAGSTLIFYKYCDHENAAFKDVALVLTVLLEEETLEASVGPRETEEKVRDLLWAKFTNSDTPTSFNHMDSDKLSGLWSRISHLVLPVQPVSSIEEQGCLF
Assay [16] in a line: optical density change of DRC41 E. coli – strain DRC41, OD650, 24 h, E. coli filamentation project, primary screen (AID 1093).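 Further: MC1000 strain lacking acrAB efflux and sulA so SOS filamentation is blocked; test concentration not given here.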 As to conditions: E. coli DRC41 growth, higher = more signal, called active from +8 up or from −8 down.
Assay [17] in a line: probe aLefty2 binding to arrayed compounds – biochemical, biotinylated probe, 635/667 nm fluorescence, primary screen (AID 1094).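 Further: score merges spot fluorescence near 667 nm with spot signal-to-noise ratio.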 The conditions noted are these: small-molecule microarray, higher = more signal.
Assay [18] has as its system Noggin (protein binding on small-molecule microarray). As to the kind of experiment: small molecules binding Noggin protein – biochemical, 635/667 nm fluorescence, primary screen (AID 1095).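 Further: score merges 667 nm feature fluorescence with signal to noise over triplicate slides.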 As to conditions: 635 nm fluorescence, higher = more signal.
The target of assay [19] is Neurogenic locus notch homolog protein 3 (Homo sapiens) (UniProt Q9UM47). As to the kind of experiment: small molecules binding NOTCH3 protein – biochemical, 635/667 nm fluorescence, primary screen (AID 1096). As to conditions: small-molecule microarray, 635 nm fluorescence, higher = more signal.
Neurogenic locus notch homolog protein 3 (Homo sapiens), sequence (Q9UM47 whole entry, looked up): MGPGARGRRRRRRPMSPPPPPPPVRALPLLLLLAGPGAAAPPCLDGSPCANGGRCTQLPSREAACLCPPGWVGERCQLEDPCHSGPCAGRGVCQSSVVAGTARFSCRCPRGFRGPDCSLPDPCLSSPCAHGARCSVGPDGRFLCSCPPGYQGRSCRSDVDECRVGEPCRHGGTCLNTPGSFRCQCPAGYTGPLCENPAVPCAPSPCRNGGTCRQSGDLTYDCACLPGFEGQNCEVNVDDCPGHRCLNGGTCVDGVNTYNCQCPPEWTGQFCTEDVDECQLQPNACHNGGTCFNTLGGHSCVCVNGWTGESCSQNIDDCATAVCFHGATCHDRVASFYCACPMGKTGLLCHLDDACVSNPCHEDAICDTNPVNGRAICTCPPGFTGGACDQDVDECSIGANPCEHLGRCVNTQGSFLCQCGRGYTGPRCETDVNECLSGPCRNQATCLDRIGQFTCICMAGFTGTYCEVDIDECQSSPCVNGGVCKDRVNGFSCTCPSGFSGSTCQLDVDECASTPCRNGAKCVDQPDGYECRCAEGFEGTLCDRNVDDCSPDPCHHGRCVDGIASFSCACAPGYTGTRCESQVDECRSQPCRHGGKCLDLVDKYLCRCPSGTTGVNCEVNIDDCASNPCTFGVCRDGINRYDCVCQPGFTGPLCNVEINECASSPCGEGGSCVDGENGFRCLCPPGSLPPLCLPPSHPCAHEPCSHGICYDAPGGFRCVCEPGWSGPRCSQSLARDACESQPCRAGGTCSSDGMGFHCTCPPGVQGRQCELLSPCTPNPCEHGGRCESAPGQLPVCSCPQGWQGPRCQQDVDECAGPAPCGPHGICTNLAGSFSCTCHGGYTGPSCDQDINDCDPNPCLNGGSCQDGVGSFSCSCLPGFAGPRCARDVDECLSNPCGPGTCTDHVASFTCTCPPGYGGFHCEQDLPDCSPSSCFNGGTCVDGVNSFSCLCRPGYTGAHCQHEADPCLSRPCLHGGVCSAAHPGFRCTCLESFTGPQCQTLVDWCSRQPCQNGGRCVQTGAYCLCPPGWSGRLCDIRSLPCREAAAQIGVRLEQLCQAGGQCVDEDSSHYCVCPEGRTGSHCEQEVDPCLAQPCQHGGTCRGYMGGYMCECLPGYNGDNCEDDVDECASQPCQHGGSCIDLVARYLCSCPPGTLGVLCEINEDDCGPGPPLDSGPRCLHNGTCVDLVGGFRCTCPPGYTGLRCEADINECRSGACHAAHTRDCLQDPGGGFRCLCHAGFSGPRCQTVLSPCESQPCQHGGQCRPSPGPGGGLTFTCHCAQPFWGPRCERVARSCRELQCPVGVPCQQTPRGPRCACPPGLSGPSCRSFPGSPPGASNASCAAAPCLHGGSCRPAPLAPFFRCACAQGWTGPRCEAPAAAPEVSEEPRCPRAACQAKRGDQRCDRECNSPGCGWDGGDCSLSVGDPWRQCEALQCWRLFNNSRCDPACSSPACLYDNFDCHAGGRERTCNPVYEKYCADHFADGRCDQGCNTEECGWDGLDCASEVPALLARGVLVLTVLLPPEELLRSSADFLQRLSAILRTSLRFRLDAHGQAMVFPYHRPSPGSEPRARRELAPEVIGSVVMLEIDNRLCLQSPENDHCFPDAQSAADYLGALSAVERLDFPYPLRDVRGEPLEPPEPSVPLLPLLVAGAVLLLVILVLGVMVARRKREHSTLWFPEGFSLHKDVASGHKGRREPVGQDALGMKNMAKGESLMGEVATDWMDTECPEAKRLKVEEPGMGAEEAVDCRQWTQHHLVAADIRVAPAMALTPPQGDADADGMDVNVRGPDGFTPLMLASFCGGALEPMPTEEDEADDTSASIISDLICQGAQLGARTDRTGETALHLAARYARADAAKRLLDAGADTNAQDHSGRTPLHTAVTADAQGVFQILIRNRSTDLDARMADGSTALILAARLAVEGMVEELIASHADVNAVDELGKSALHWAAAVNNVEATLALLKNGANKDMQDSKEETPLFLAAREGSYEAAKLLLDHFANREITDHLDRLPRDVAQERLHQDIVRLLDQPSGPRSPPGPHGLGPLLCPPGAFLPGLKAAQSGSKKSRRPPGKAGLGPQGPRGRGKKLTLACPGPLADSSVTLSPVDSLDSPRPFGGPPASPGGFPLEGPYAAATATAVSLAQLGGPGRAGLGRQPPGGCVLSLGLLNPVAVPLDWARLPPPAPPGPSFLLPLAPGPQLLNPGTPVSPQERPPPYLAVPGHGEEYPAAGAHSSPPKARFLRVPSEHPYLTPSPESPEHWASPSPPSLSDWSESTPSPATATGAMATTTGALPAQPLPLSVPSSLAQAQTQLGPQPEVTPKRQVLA
Assay [20] is described as follows: probe aEGFR binding to arrayed compounds – biochemical, biotinylated probe, 635/667 nm fluorescence, primary screen (AID 1097).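 Further: probe is a biotinylated anti-EGFR antibody binding compounds printed on slides; score combines fluorescence near 667 nm and signal to noise of each spot.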 As to conditions: small-molecule microarray, higher = more signal.

On to `CN(C)CCCC[C@@H]1NC(=O)[C@@H]2C[C@H](C(=O)O)[C@H](c3cccc(OCCO)c3)N2C1=O`, for which the composite z-score is 0.119 in [1]; -0.326 in [2]; -0.186 in assay [3]; -0.392 in assay [4]; -0.561 in [5]; -0.579 in assay [6]. Besides, the composite z-score in [7] is -0.106; in assay [9], -0.124; in assay [10] it was -0.175; in assay [11], 0.212; in assay [15], 1.31; in assay [17], -0.036. In addition, the composite z-score in assay [18] is -0.0355; in assay [19], -0.0905; in [20], -0.203. Besides, the z-score in [8] is 1.3 (inactive); in assay [12], 0.15 (inactive); in assay [13] it was -0.595 (inactive); in assay [14], -0.273 (inactive); in [16], 0.802 (inactive).

As to `COc1cc(NN2C(C(O)c3ccc(I)cc3)C=CC3C(=O)N(c4ccccc4)C(=O)C32)cc(OC)c1OC` (stereo not given), the composite z-score in assay [1] was found to be 0.32; in assay [2], 0.808; in assay [3] it was 0.145; in assay [4], 0.868; in [5], 1.55; in [6], 2.04. Besides, the composite z-score in [7] is 1.35; in assay [9] it was 1.22; in assay [10], 0.415; in assay [11], 1.56; in assay [15], 3.56; in assay [17], 0.25. In addition, the composite z-score in assay [18] was 0.218; in assay [19], 1.05; in assay [20] it was -0.0423. The z-score in assay [8] is -2.51 (inactive); in assay [12], 0.93 (inactive); in assay [13], -0.229 (inactive); in assay [14] it was 0.0332 (inactive); in assay [16], -0.699 (inactive).

For `COc1ccc([Si](C)(C)[C@@H]2[C@@H](CC(=O)N3Cc4ccccc4C[C@H]3CO)O[C@]3(C(=O)N(Cc4ccc(N5CCC5=O)cc4)c4ccccc43)[C@H]2C)cc1`, the composite z-score in assay [1] was -0.406; in [2] it was 0.351; in assay [3] it was -0.12; in assay [4], 0.163; in assay [5] it was 0.291; in [6] it was 0.636. Also, the composite z-score in assay [7] is 0.866; in assay [9] it was 0.246; in [10] it was -0.23; in assay [11], 1.55; in [15], 2.77; in assay [17] it was -0.0945. Moreover, the composite z-score in [18] is 1.32; in assay [19], 1.14; in [20], -0.0954. Moreover, the z-score was -1.63 (inactive) in [8]; 0.68 (inactive) in assay [12]; 1.02 (inactive) in [13]; 3.23 (inactive) in [14]; 0.409 (inactive) in assay [16].

For the compound `COc1cc(NN2C(C(O)c3ccccc3)C=CC3C(=O)N(C)C(=O)C32)cc(OC)c1OC` (stereo not given), the composite z-score was 0.0217 in [1]; 0.48 in assay [2]; 0.0074 in [3]; 0.371 in [4]; 1.34 in [5]; 1.88 in assay [6]. Moreover, the composite z-score in assay [7] was 1.36; in assay [9] it was 0.4; in [10] it was -0.0672; in [11] it was 1.53; in assay [15], 2.98; in [17], 0.12. For the same compound, the composite z-score in [18] is 0.27; in assay [19], 0.832; in assay [20] it was -0.0581. Also, the z-score in assay [8] was 0.359 (inactive); in assay [12], 0.679 (inactive); in assay [13], 0.529 (inactive); in assay [14], 0.328 (inactive); in assay [16] it was -0.852 (inactive).

On to `Cc1ccc(S[C@]2(C(=O)NCC(C)C)CC(=O)N(C3Cc4ccccc4C3)[C@@H]2c2ccc(CO)cc2I)cc1`, for which the composite z-score in assay [1] was 0.757; in assay [2], -0.5; in assay [3], -0.0238; in assay [4] it was 0.166; in assay [5], -1.01; in [6], 0.123. The composite z-score in [7] was -0.126; in assay [9], 0.962; in [10] it was 0.513; in assay [11] it was -0.409; in assay [15], 0.724; in assay [17], 0.0349. Besides, the composite z-score in assay [18] is -1.45; in assay [19], -0.933; in assay [20], -0.294. Moreover, the z-score in [8] was -1.83 (inactive); in assay [12], -0.766 (inactive); in [13], -1.49 (inactive); in [14], 1.51 (inactive); in assay [16] it was -0.0979 (inactive).
